Here are results for 46 molecules from PubChem BioAssay AID1490 (National Center for Advancing Translational Sciences (NCATS), 2009).

Screen size: about 310,000 compounds; about 11,000 (3.5%) were called active. Another 4% or so got no clear call; they are omitted. Shown is part of a subset that was picked to be rich in actives. Values without a mark were called inactive. The call rests on the fitted dose curve; in most records, active means well fitted inhibition curve with a large enough effect; inconclusive means small, poorly fitted or top-dose-only effect, or another doubt; inactive means no such curve, though single readings can be large or run the other way.
Potency means the concentration at half of the fitted maximal effect.

For the assay, the target named is 4'-phosphopantetheinyl transferase ffp (Bacillus subtilis) (UniProt Q9F4F7). Briefly: qHTS Assay for Inhibitors of Bacillus subtilis Sfp phosphopantetheinyl transferase (PPTase).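 Further: the enzyme is Sfp with the accession as filed and its product quenches rhodamine fluorescence.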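 On largest response in the series, negative = inhibition: 0% = enzyme reaction without inhibitor and -100% = no enzyme wells.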 The conditions noted are these: Biochemical Sfp PPTase activity. The method in brief: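 Reaction rates are the 30-min fluorescence difference (ex 525, em 598 nm) in wells containing 15 nM Sfp, 5 uM rhodamine-CoA and 12.5 uM BHQ-2-YbbR at pH 7.6 with 10 mM MgCl2.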
As to `O=C(NCCCn1ccnc1)C1CCCN(S(=O)(=O)c2cc(Cl)ccc2Cl)C1` (stereo unspecified), the largest response in the series, negative = inhibition was 16.2%.

Take `COc1cc(CNCc2ccc(OC)c3ccccc23)cc(OC)c1OC`: the largest response in the series, negative = inhibition was -22.2%.

Turning to `CSc1nnc(SCc2nc3sc(C(=O)O)c(C)c3c(=O)[nH]2)s1`, the Potency was 12.6 µM (active).

Turning to `CC(=O)c1cc2c(cc1NC(=O)Cn1nc(-c3ccc(F)cc3)ccc1=O)OCO2`, the largest response in the series, negative = inhibition was 8.25%.

For the molecule `Cn1c(=O)n(C)c2cc(S(=O)(=O)Nc3ccc(F)cc3)ccc21`, the largest response in the series, negative = inhibition is 7.57%.

With `CC(=O)Nc1cccc(C(=O)Nc2nc(C)cs2)c1`, the largest response in the series, negative = inhibition is -6.97%.

Turning to `O=C(Nc1sc2c(c1-c1nc3ccccc3[nH]1)CCCC2)C1CC1`, the largest response in the series, negative = inhibition is 11.4%.

On to `CCc1cc(=O)oc2c(C)c(OCC(=O)N3CC[C@@]4(O)CCCC[C@H]4C3)ccc12`, for which the largest response in the series, negative = inhibition is 6.44%.

For the molecule `O=S(=O)(Nc1ccccc1)c1ccc(NS(=O)(=O)c2cccs2)cc1`, the largest response in the series, negative = inhibition was 16.9%.

Regarding `COc1ccc2[nH]c(=O)c(CNc3ccc(C)c(C)c3)cc2c1`, the Potency is 50.1 µM (active).

Consider `NS(=O)(=O)c1ccc(NC(=S)NC(=O)c2cccnc2)cc1`, for which the largest response in the series, negative = inhibition was -95.1%.

Regarding `S=C(c1ccc(-c2ccccc2)o1)N1CCCCC1`, the Potency was 8.91 µM (active).

In the case of `COc1ccccc1C(=O)NC(=S)Nc1ccccc1N1CCCCC1`, the largest response in the series, negative = inhibition is 5.21%.

`CSc1nc2sc3c(c2c(=O)[nH]1)CCc1ccccc1-3`: the largest response in the series, negative = inhibition is 2.54%.

As to `CCCCN1C(=O)/C(=C2/Sc3ccc(Cl)cc3N2CC)SC1=S`, the largest response in the series, negative = inhibition is 3.35%.

`CC(=O)c1c(C)[nH]c(C(=O)Nc2cc(S(=O)(=O)N(C)C)ccc2C)c1C`: the Potency is 79.4 µM (active).

With `COc1cccc(-n2c(N)cc(=O)nc2SCC(=O)Nc2cc(C)on2)c1`, the largest response in the series, negative = inhibition is 21.7%.

Take `CN(CC(=O)Nc1c(Cl)cccc1Cl)C(=O)c1ccncc1`: the largest response in the series, negative = inhibition is 13.1%.

Regarding `CC1CCN(S(=O)(=O)c2ccc3c(ccn3CC(=O)O)c2)CC1`, the largest response in the series, negative = inhibition was 13.3%.

`COc1ccccc1N1CCN(C(=O)CCS(=O)(=O)c2ccc3c(c2)NC(=O)C(C)S3)CC1` (stereo unspecified): the largest response in the series, negative = inhibition was 0.999%.

Take `CCOC(=O)N1CCN(C(=O)C(C)NC(=O)c2ccco2)CC1` (stereo unspecified): the largest response in the series, negative = inhibition is 26.5%.

As for `CCC(NC(=O)c1ccccc1NC(=O)c1ccccc1)C(=O)NNC(=O)CSc1nc2ccccc2o1` (stereo unspecified), the largest response in the series, negative = inhibition was -1.67%.

On to `COc1cccc(-n2c(=S)sc3c(=O)n(-c4ccccc4OC)c(SCC4OCCO4)nc32)c1`, for which the largest response in the series, negative = inhibition is -1.29%.

For the molecule `Cc1cc(=O)oc2c1ccc1ccccc12`, the largest response in the series, negative = inhibition was 3.98%.

Take `COCc1c(C(=O)N/N=C/C2CC=CCC2)nnn1-c1nonc1N` (stereo unspecified): the largest response in the series, negative = inhibition was -0.608%.

For `CC(CCc1ccccc1)NC(=O)c1cnc(Cl)c(Cl)c1` (stereo unspecified), the largest response in the series, negative = inhibition is 8.93%.

`CCOC(=O)c1ccc(-c2ccc(C(=O)Nc3cccnc3)o2)cc1`: the Potency was 44.7 µM (active).

On to `Cc1ccc2nc(-c3ccc(Br)cc3)cn2c1`, for which the largest response in the series, negative = inhibition is 17%.

`Cc1ccc(CSCCNC(=O)CN(c2ccc(F)cc2)S(C)(=O)=O)cc1`: the largest response in the series, negative = inhibition is 7.19%.

In the case of `CCOC(=O)c1c(-n2cnnn2)sc(C)c1C`, the Potency was 35.5 µM (active).

Turning to `Cc1ccc(NS(=O)(=O)c2cn(C)c(=O)n(C)c2=O)c(C)c1`, the largest response in the series, negative = inhibition was 8.01%.

For the molecule `C#CCC(C(=O)OC)(C(=O)OC)C(C[N+](=O)[O-])c1ccccc1` (stereo unspecified), the largest response in the series, negative = inhibition was -5.44%.

`CS(=O)(=O)c1ccc2nc(NC(=O)CN3CCCCCC3)sc2c1`: the largest response in the series, negative = inhibition was -29.2%.

As for `COc1ccccc1C(=O)NN1C(=O)C2C3C=CC(O3)C2C1=O` (stereo unspecified), the Potency is 56.2 µM (active).

On to `Cc1ccc(S(=O)(=O)/N=C(/Nc2ccccn2)c2ccc(Cl)cc2)cc1`, for which the largest response in the series, negative = inhibition was -17.5%.

Turning to `CCCCC(=O)Nc1nnc(S(=O)(=O)N(C)Cc2ccco2)s1`, the largest response in the series, negative = inhibition is -1.11%.

Consider `CC(C)(C)NS(=O)(=O)c1ccc(NC(=O)C2CCCO2)cc1` (stereo unspecified), for which the largest response in the series, negative = inhibition is 9.67%.

With `C=CCNc1nnc(C)c2ccccc12`, the largest response in the series, negative = inhibition is 4.78%.

With `NC(=O)C1CCCN(CC(=O)N2CCN(c3ccccc3)CC2)C1` (stereo unspecified), the largest response in the series, negative = inhibition is 19%.

For `Cn1cnc2c1c(=O)n(Cc1ccccc1C#N)c(=O)n2C`, the largest response in the series, negative = inhibition was 4.28%.

`COc1cc(NC(=O)c2ccccc2)c(OC)cc1NC(=O)Cc1ccccc1`: the largest response in the series, negative = inhibition was -10.9%.

As to `CC(C)(C)C1C/C(=C/c2ccco2)C(=O)/C(=C/c2ccco2)C1` (stereo unspecified), the Potency is 20 µM (active).

Turning to `O=C(COc1ccc(S(=O)(=O)Nc2cccc(C(F)(F)F)c2)cc1)N1CCOCC1`, the largest response in the series, negative = inhibition is 9.23%.

With `CN(C(=O)COC(=O)c1cc(-c2ccco2)nc2ccccc12)C1CCS(=O)(=O)C1` (stereo unspecified), the Potency was 28.2 µM (active).

On to `CN(Cc1ccccc1)C(=O)C1CCCN(c2ncnc3c2nc2n3CCCCC2)C1` (stereo unspecified), for which the largest response in the series, negative = inhibition was -5.59%.

Consider `Cc1ccc(NC(=S)NC(=O)/C=C/c2ccc(Cl)cc2)cc1`, for which the largest response in the series, negative = inhibition is -9.72%.
